# Reference: PubChem BioAssay AID1259421 (Broad Institute, 2018)
# Where “and” joins values, the source holds several entries; their conditions need not be identical. Equal entries are not always repeated. In all, about 6,400 compounds went through this assay and about 610 (9.5%) were called active. No stated cut-off is given here; in the data, active means activity change below about -70%; inconclusive means no clear call, values can overlap the other calls; inactive means above that. The full list was thinned out, with actives kept by preference. Where a structure was tested more than once in an assay, its records may differ in their call.
# Experiment: Toxoplasma gondii ME49Luc growth in HeLa cells, luciferase, no IFN-y, primary screen (AID 1259421)
# Conditions: T. gondii ME49Luc in HeLa, 72 h, stronger effect = lower value, concentration not given here
row,SMILES,"activity change, negative = inhibition"
1,c1ccc(CNc2ncnc3ccccc23)cc1,-3.07% (inactive)
2,CC(C)(C)NC(=O)[C@H]1CCC2C3CCC4NC(=O)C=C[C@]4(C)C3CC[C@@]21C (some centres not stated),13.3% (inactive)
3,C=C1CCC2C(CC2(C)C)C(=O)CCC1O (configuration not stated),4.7% (inactive)
4,O=C1NCCc2[nH]c(-c3ccncc3)cc21,-75.8% (active)
5,C=C1C2CC[C@@]3(C)[C@H](c4ccoc4)OC(=O)C[C@]13O[C@H]1CC(=O)C(C)(C)[C@H](C(O)C(=O)OC)[C@@]21C (some centres not stated),-2.51% (inactive)
6,Cc1cccc(-c2[nH]c(C(C)(C)C)nc2-c2ccc3nccnc3c2)n1,-81% (active)
7,CO[C@@]1(NC(=O)C2SC(=C(C(N)=O)C(=O)O)S2)C(=O)N2C(C(=O)O)=C(CSc3nnnn3C)CSC21 (some centres not stated),5.67% (inactive)
8,CCc1c(Cl)c(O)c(Cl)c(O)c1C(=O)O[C@H]1[C@H](O)[C@H](OC)[C@H](OCC2=C/C=C/C[C@H](O)/C(C)=C\[C@H](CC)[C@H](O[C@@H]3OC(C)(C)[C@@H](OC(=O)C(C)C)[C@H](O)[C@H]3O)/C(C)=C\C(C)=C\C[C@H]([C@@H](C)O)OC2=O)O[C@@H]1C,16.6% (inactive)
9,CCCCCCCCCCCCC/C=C/[C@@H](O)[C@H](COC1OC(CO)C(OC2OC(CO)C(OC3OC(CO)C(O)C(OC4OC(CO)C(O)C(O)C4O)C3NC(C)=O)C(OC3(C(=O)O)CC(O)C(NC(C)=O)C(C(O)C(O)CO)O3)C2O)C(O)C1O)NC(=O)CCCCCCCCCCCCCCCCC (some centres not stated),8.33% (inactive)
10,COC(=O)C[C@H]1C(C)(C)[C@@H](O)[C@@H]2CC3=C4CC(O)O[C@@H](c5ccoc5)[C@]4(C)CCC3[C@@]1(C)C2=O (some centres not stated),-4.18% (inactive)
11,C=C1/C(=C\C=C2/CCC[C@]3(C)[C@@H]([C@H](C)/C=C/C=C/C(O)(CC)CC)CC[C@@H]23)C[C@@H](O)C[C@@H]1O,17.9% (inactive)
12,CN(C)CC[C@H](CSc1ccccc1)Nc1ccc(S(=O)(=O)NC(=O)c2ccc(N3CCN(Cc4ccccc4-c4ccc(Cl)cc4)CC3)cc2)cc1[N+](=O)[O-],-28.3% (inactive)
13,CNC(=O)C1OC(n2cnc3c(NCc4cccc(I)c4)nc(Cl)nc32)C(O)C1O (configuration not stated),-2.06% (inactive)
14,CO[C@@H]1COCC[C@@H]1N[C@@H]1CC[C@@](C(=O)N2CCc3ncc(C(F)(F)F)cc3C2)(C(C)C)C1,3.98% (inactive)
15,COc1ccc(C[C@H](C)NC[C@@H](O)c2ccc(O)c(NC=O)c2)cc1,14.6% (inactive) and 0.747% (inactive)
16,CC(C)(C)c1ccc(-c2nc3ccccc3[nH]2)cc1,-87.4% (active)
17,CCCCCCCCN1C(=O)C(C(C)=O)=C(C)C1(C)O (configuration not stated),12.4% (inactive)
18,CNC(=O)c1cc(Oc2ccc(NC(=O)Nc3ccc(Cl)c(C(F)(F)F)c3)c(F)c2)ccn1,-86.3% (active) and -83.6% (active)
19,Nc1c2c(nc3ccccc13)CCCC2,-1.53% (inactive) and -2.1% (inactive)
20,CCC(CC)O[C@@H]1C=C(C(=O)O)C[C@H](N)[C@H]1NC(C)=O,3.98% (inactive)
21,COC(=O)C(Cc1ccc(OCCn2c(=O)sc3cc(C(=O)c4ccccc4)ccc32)cc1)C(=O)OC,18.5% (inactive)

row,SMILES,"activity change, negative = inhibition"
1,COc1cc(/C=C(/C#N)C(N)=O)cc(CSc2nc3ccccc3s2)c1O,0.785% (inactive)
2,COc1cccc(OC)c1-c1ccc(C[C@H](NC(=O)c2c(Cl)cccc2Cl)C(=O)O)cc1,4.91% (inactive)
3,CCCCCCCCCCCCCCCC(=O)C1C(=O)OC(CO)C1=O (configuration not stated),6.7% (inactive)
4,COc1cc2c(cc1OC)C(=O)OC2,-0.409% (inactive)
5,O=C1NC(=O)/C(=C\c2ccc(-c3ccc(F)cc3)o2)S1,32.3% (inactive)
6,CN1C[C@H](C(=O)N[C@]2(C)O[C@@]3(O)[C@@H]4CCCN4C(=O)[C@H](Cc4ccccc4)N3C2=O)C[C@@H]2c3cccc4[nH]cc(c34)C[C@H]21,5.44% (inactive) and 2.08% (inactive)
7,CN(C)CCC1(c2ccc(Cl)cc2)Cc2ccccc2C(=O)O1 (configuration not stated),24.4% (inactive) and 4.82% (inactive)
8,CC(C)C[C@H](NC(=O)[C@@H](COC(C)(C)C)NC(=O)[C@H](Cc1ccc(O)cc1)NC(=O)[C@H](CO)NC(=O)[C@H](Cc1c[nH]c2ccccc12)NC(=O)[C@H](Cc1cnc[nH]1)NC(=O)[C@@H]1CCC(=O)N1)C(=O)N[C@@H](CCCN=C(N)N)C(=O)N1CCC[C@H]1C(=O)NNC(N)=O,8.64% (inactive)
9,CC(C)c1nc(N(C)S(C)(=O)=O)nc(-c2ccc(F)cc2)c1/C=C/[C@@H](O)C[C@@H](O)CC(=O)O,15.1% (inactive) and -35.2% (inactive)
10,O=C(N/N=C/c1ccc([N+](=O)[O-])o1)c1ccc(O)cc1,-85.5% (active)
11,O=C(NCCN1CCOCC1)c1ccc(Cl)cc1,-0.363% (inactive)
12,CCOC(=O)/C(=N/O)c1csc(N)n1,7.65% (inactive)
13,NCCCCNS(=O)(=O)c1ccc2c(Cl)cccc2c1,2.08% (inactive)
14,NC(N)=NC(=O)c1cnccn1,11.4% (inactive)
15,C[C@@H]1O[C@@H](OC[C@H]2OC(Oc3c(-c4ccc(O)c(O)c4)oc4cc(O)cc(O)c4c3=O)[C@H](O)[C@@H](O)[C@@H]2O)[C@H](O)[C@H](O)[C@H]1O (some centres not stated),0.376% (inactive)
16,Cc1ccn(-c2cc(Cl)ccc2[C@@H](Oc2cc(-c3ccc(C[C@H](N)C(=O)O)cc3)nc(N)n2)C(F)(F)F)n1,16.1% (inactive)
17,COc1cccc(O)c1O,-4.12% (inactive)
18,COc1ccccc1N1CCN(CCCCN2C(=O)CCC2=O)CC1,-10.5% (inactive) and 6.09% (inactive)
19,CCCc1nc(C(C)(C)O)c(C(=O)OCc2oc(=O)oc2C)n1Cc1ccc(-c2ccccc2-c2nn[nH]n2)cc1,2.42% (inactive) and 2.73% (inactive)
20,O=C1c2ccccc2CCC1CNCCc1ccc(O)cc1 (configuration not stated),9.23% (inactive)
21,COc1ccc2c(c1)OCC(Cc1ccc(O)c(OC)c1)C2=O (configuration not stated),-0.0941% (inactive)

row,SMILES,"activity change, negative = inhibition"
1,O=C(CCCCCCC(=O)Nc1cccnc1)NO,-92.1% (active)
2,COc1cccc2c1C(=O)c1c(O)c3c(c(O)c1C2=O)C[C@@](O)(C(=O)CO)C[C@@H]3O[C@H]1C[C@H](N)[C@@H](O)[C@H](C)O1,-80.9% (active)
3,c1ccc(-c2nc3ccccc3[nH]2)cc1,279% (inactive)
4,O=c1[nH]c(=O)c2ccccc2o1,7.04% (inactive) and -95.9% (active)
5,Cc1[nH]c2ccccc2c1CCNC(=O)c1cccs1,9.58% (inactive)
6,COc1ccc(NS(=O)(=O)c2ccc(I)cc2)cc1N1CCN(C)CC1,0.621% (inactive) and -5.09% (inactive)
7,Fc1ccc(C(c2ccccc2)(c2ccccc2F)n2ccnc2)cc1 (configuration not stated),-44.6% (inactive)
8,COc1cc(/C=C/C(=O)O)cc(OC)c1O,-2.18% (inactive)
9,O=C(/C=C\n1cnc(-c2cc(C(F)(F)F)cc(C(F)(F)F)c2)n1)N1CC(F)(F)C1,-81.3% (active)
10,O=C(O)c1cc(Oc2ccc([N+](=O)[O-])cc2)cc(Oc2ccc([N+](=O)[O-])cc2)c1,4.54% (inactive) and 5.04% (inactive)
11,CN(C)Cc1c(C(=O)NCCOc2ccc(C(=O)NO)cc2)oc2ccccc12,-78.9% (active)
12,CN(C)c1ccc(O)c2c1C[C@H]1C[C@H]3[C@H](N(C)C)C(=O)C(C(N)=O)C(=O)[C@@]3(O)C(=O)C1C2=O (some centres not stated),-2.37% (inactive) and -2.12% (inactive)
13,Nc1nc(=O)n([C@@H]2O[C@H](CO)[C@@H](O)[C@@H]2F)cc1I,9.84% (inactive)
14,CN1c2cc(O)c(N=NC(N)=O)cc2CC1S(=O)(=O)O (configuration not stated),-1.43% (inactive)
15,C=C[C@@](C)(/C=C/c1ccc(O)cc1)CCC=C(C)C,11.8% (inactive)
16,N#C/C(=C(\N)Sc1ccc(N)cc1)c1ccccc1C(F)(F)F,9.63% (inactive)
17,CN1CCCC1c1cccnc1 (configuration not stated),24.1% (inactive)
18,COc1ccc(F)c(F)c1C(=O)c1cnc(NC2CCN(S(C)(=O)=O)CC2)nc1N,-87.7% (active)
19,COc1cccc(Nc2c(C(N)=O)cnc3c(C)cc(S(=O)(=O)c4cccc(C(=O)N(C)C)c4)cc23)c1,-9.54% (inactive)
20,CN(C)C1CCN(C(=O)c2ccc(NC(=O)Nc3ccc(-c4nc(N5CCOCC5)nc(N5CCOCC5)n4)cc3)cc2)CC1,-1.91% (inactive)
21,CCCCCCOC(=O)/N=C(/N)c1ccc(NCc2nc3cc(C(=O)N(CCC(=O)OCC)c4ccccn4)ccc3n2C)cc1,13.2% (inactive)

row,SMILES,"activity change, negative = inhibition"
1,COc1ccc(C(=O)CCC(=O)O)c2ccccc12,2.31% (inactive)
2,CC(=O)c1cnc2ccc(-c3cc(Cl)c(O)c(Cl)c3)nc2c1NC1CCC(CN(C)C)CC1 (configuration not stated),-87.5% (active)
3,CCOC(=O)c1c(C)n(C)c2ccc(O)cc12,-6.15% (inactive) and 12.7% (inactive)
4,COC(=O)C1[C@H]2C[C@H]3c4[nH]c5ccccc5c4CCN3C[C@@H]2CC[C@@H]1O (some centres not stated),-3.89% (inactive)
5,C=C[C@H]1CN2CC[C@H]1C[C@@H]2[C@H](O)c1ccnc2ccc(OC)cc12,-4.38% (inactive)
6,CCCCCCCCCCCCC/C=C/[C@@H](O)[C@H](CO)NC(C)=O,16.6% (inactive)
7,OCCN1CCN(CCCN2c3ccccc3Sc3ccc(C(F)(F)F)cc32)CC1,-60% (inactive) and -63.7% (inactive)
8,CC(=O)OCCN1C(=O)c2c(C)nc3ccc(S(=O)(=O)N4CCOCC4)cc3c2C1=O,-1.17% (inactive)
9,CN1CCN(C2Cc3ccccc3Sc3ccc(Cl)cc32)CC1 (configuration not stated),7.98% (inactive)
10,CCN(CC)c1ccc(/C=N/NC(=O)c2ccc(O)cc2)cc1,29.5% (inactive) and 44.8% (inactive)
11,COc1cc(OC)c(-c2c(OC)cc(OC)cc2OC)c(OC)c1,-0.897% (inactive)
12,CC(C)(C)c1nc(-c2cccc(NS(=O)(=O)c3c(F)cccc3F)c2F)c(-c2ccnc(N)n2)s1,-88.1% (active)
13,Fc1ccc(-n2cc(CCCCN3CCC4(CC3)OCc3ccccc34)c3ccccc32)cc1,-77.2% (active)
14,COc1cc(/C=C/C(=O)N2CCN(CC(=O)NC(C)C)CC2)cc(OC)c1OC,-0.924% (inactive)
15,CC(C)C[C@H](NC(=O)CNC(=O)c1cc(Cl)ccc1Cl)B(O)O,-77.9% (active)
16,C[C@]12CCC3c4ccc(OS(=O)(=O)O)cc4CCC3C1CC[C@H]2O (some centres not stated),-7.66% (inactive)
17,CC(C)(C)NC[C@@H](O)COc1nsnc1N1CCOCC1,15.6% (inactive) and -4.63% (inactive)
18,O=C(OOC(=O)c1ccccc1)c1ccccc1,3.51% (inactive)
19,O=C1[C@@H](Cc2ccc(O)cc2)N2C(=O)CCN(C(=O)NCc3ccccc3)[C@H]2CN1Cc1cccc2ccccc12,1.58% (inactive)
